Inconclusive results are not listed. Entries that show only a call come without a potency. The source made the active and inactive calls. Unless noted, calls follow the shape of the dose curve; as a rule, active = well fitted curve in the direction sought with a large enough effect; inconclusive = small, poorly fitted or top-dose-only effect, or another doubt; inactive = no such curve, though single readings can be large; an effect the other way counts as inactive or inconclusive.

The nature of the first test: qHTS Assay for Identification of Small Molecule Agonists for Hypoxia Response Element Signaling Pathway (AID 914; active = well fitted activation curve with a large enough effect in the signal ratio, with a control signal flat, not every such curve was filed as active; the % refers to the signal ratio). The conditions noted are these: ME-180 (cervical carcinoma) HRE-bla reporter, beta-lactamase ratio, CoCl2, 17 h; stronger effect = higher value. Put shortly:
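qHTS titration; ME-180 HRE-bla cells; EC50 CoCl2 co-treatment, 17 h at 37 degrees Celsius; CCF4 dye, ex 405nm, em 460nm and 530nm; %Activity from ratio; AC50.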
In the case of `c1ccc(C2CC2)c(OCC2=NCCN2)c1`, the activation is 8.99% (inactive). For the compound `O=P1(NCCCl)OCCCN1CCCl` (centres undefined), the activation is -2.35% (inactive). In the case of `CCCC(C)(COC(N)=O)COC(=O)NC(C)C` (centres undefined), the activation is -37.8% (inactive).

A short description of another test: qHTS Assay for Identification of Small Molecule Agonists for Thrombopoietin (TPO) Signaling Pathway (AID 917). The conditions noted are these: TPO signaling pathway reporter cells, agonist qHTS; series mostly up to 38.5 µM. Put shortly: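 Murine Ba/F3 cells stably expressing human TPO receptor and a Glycoprotein IIb promoter–luciferase reporter were IL-3-starved overnight, then treated with compounds plus TPO (26 pM final, its EC50) for 24 hrs at 37 C; luminescence was read.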
As for `Clc1cccc(N2CCNCC2)c1`, the compound was classed as inactive.

`CC(=O)[C@H]1CC[C@H]2[C@@H]3CC[C@H]4C[C@H](O)CC[C@]4(C)[C@H]3C(=O)C[C@]12C`: the outcome was inactive. On the same count and under the same terms, in the case of `NCC1(CC(=O)O)CCCCC1` it was “inactive”; in that of `CCn1cc(C(=O)O)c(=O)c2ccc(C)nc21`, “inactive”. Turning to `COc1ccccc1N1CCNCC1`, the result was inactive.

For `O=c1[nH]c2ccccc2n1CCCN1CCC(n2c(=O)[nH]c3cc(Cl)ccc32)CC1`, the result was inactive. The same measure, in the same setting: in the case of `NCC(CC(=O)O)c1ccc(Cl)cc1` (centres undefined) it was “inactive”; in that of `Nc1ccncc1`, “inactive”. Still for that read-out and setting: in the case of `Cc1cccc(C)c1NC1=NCCCS1` it was “inactive”. Same read-out and setting: for `NN=C(N)N` the value was “inactive”; for `CCCN1CCC[C@@H]2Cc3[nH]ncc3C[C@H]21`, “inactive”. `CCCC(C)(COC(N)=O)COC(=O)NC(C)C` (centres undefined): the call was inactive. The same measure, in the same setting: in the case of `Cc1ncc(CNC(=O)N(CCCl)N=O)c(N)n1` it was “inactive”; in that of `N[C@@H]1C[C@H]1c1ccccc1`, “inactive”. Take `Cc1ccc(S(=O)(=O)N[C@@H](CCCCN)C(=O)CCl)cc1`: the outcome was inactive.

On to `CCCN1CCC[C@@H]2Cc3nc(N)ncc3C[C@H]21`, for which the call was inactive.

A short description of the next test: qHTS Assay for Identification of Small Molecule Antagonists for Thrombopoietin (TPO) Signaling Pathway (AID 918). Also: potency is read from the fitted curve at half-maximal effect; nearly all actives have a fitted effect of over 60% in size. The conditions noted are these: TPO-dependent cell signaling reporter, antagonist mode. In short, it runs like this: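 First, Ba/F3 reporter cells expressing human TPO receptor were held overnight without IL-3. Next, compound and 26 pM TPO were added. After 24 hrs incubation at 37 C, luciferase luminescence under the Glycoprotein IIb promoter was recorded.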
For orientation: qHTS replaces the single test concentration by a dilution series.
Take `COc1ccc(Cc2nccc3cc(OC)c(OC)cc23)cc1OC`: the Potency is 12.6 µM (active). Take `CN1C[C@H](CNC(=O)OCc2ccccc2)C[C@@H]2c3cccc4c3c(cn4C)C[C@H]21`: the Potency is 10 µM (active).

For the compound `Fc1ccc(C(OCCN2CCN(CCCc3ccccc3)CC2)c2ccc(F)cc2)cc1`, the Potency is 10 µM (active). Turning to `O=c1[nH]c2ccccc2n1C1CCN(CCCC(c2ccc(F)cc2)c2ccc(F)cc2)CC1`, the Potency was 10 µM (active).

Another test is described as follows: Cell Viability - LYMP2-001 (AID 921). Also: nearly all actives have a fitted effect of over 70% in size. Also: potency is read from the fitted curve at half-maximal effect. Conditions: LYMP2-001 lymphoblastoid cell viability; series mostly up to 92.2 µM. In short, it runs like this:
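Human lymphoblastoid cells (Coriell), 2500 per well, were preincubated 5 hr at 37 C, then exposed to compounds in complete medium for 24 hr at 37 C. Cellular ATP was read by CellTiter-Glo luminescence; AC50 from Hill fits of concentration-response data.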
With `CNCC(O)c1ccc(O)cc1` (centres undefined), the Potency result was “inactive”. On the same count and under the same terms, for `CCCC(C)(COC(N)=O)COC(=O)NC(C)C` (centres undefined) the value was “inactive”; for `NCC(O)c1ccc(O)cc1` (centres undefined), “inactive”; for `Oc1cccc2cccnc12`, 6.31 µM (active).

A further test is described as follows: Confirmation and Secondary Assay for Modulators of Hemoglobin Beta Chain Splicing at IVS2 705 locus (AID 930).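 Also: HeLa cells stably expressing the EGFP-705 splicing reporter; GFP fluorescence per well restored by corrected splicing of the IVS2-705 intron in EGFP.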 Conditions: HeLa EGFP-705 splicing reporter, GFP fluorescence, 48 h; series mostly up to 46.1 µM. In short, it runs like this:
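Secondary splice-site specificity test uses HeLa expressing CMV-driven EGFP interrupted by IVS2-705; cells were treated 2 days at 37C with 500 nM antisense PNA as positive control.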
As for `COc1ccccc1N1CCNCC1`, the compound was classed as inactive. For the compound `O=c1[nH]c2ccccc2n1CCCN1CCC(n2c(=O)[nH]c3cc(Cl)ccc32)CC1`, the outcome was inactive. For the compound `NCC(CC(=O)O)c1ccc(Cl)cc1` (centres undefined), the compound was called inactive. On the same count and under the same terms, for `Nc1ccncc1` the value was “inactive”; for `COc1ccc(Cc2nccc3cc(OC)c(OC)cc23)cc1OC`, “inactive”. Same read-out and setting: for `Cc1cccc(C)c1NC1=NCCCS1` the value was “inactive”. Same read-out and setting: for `NN=C(N)N` the value was “inactive”; for `CCCC(C)(COC(N)=O)COC(=O)NC(C)C` (centres undefined), “inactive”; for `NCC(O)c1ccc(O)cc1` (centres undefined), “inactive”. Consider `Cc1ncc(CNC(=O)N(CCCl)N=O)c(N)n1`, for which the call was inactive. Turning to `Oc1cccc2cccnc12`, the outcome was inactive. On to `O=c1[nH]c2ccccc2n1C1CCN(CCCC(c2ccc(F)cc2)c2ccc(F)cc2)CC1`, for which the call was inactive.
